Assay outcomes from PubChem BioAssay.
Hits are enriched below; roughly 6.5% of the tested compounds scored in any of these assays.
LASV entry inh: blocks Lassa virus binding to or entry into cells; 300,000 compounds, 1.2% hits; Lassa virus pseudotype entry inhibition, cell reporter; Potency, µM (doses to about 37.9 µM), for inactives: at the top dose activity change, negative = inhibition, most hits filed as inhibitors; AID 540256; calls by dose curve; tested in HEK293 cells; note: potency is the fitted concentration of half-maximal effect; nearly all actives have a fitted effect of over 50% in size
MARV entry inh: blocks Marburg virus binding to or entry into cells | 300,000 compounds, 1.8% hits | Potency, µM (titrated, usually from 37.8 µM), without a hit: top-dose activity change, negative = inhibition, hits mostly inhibitors | Marburg virus pseudotyped entry inhibition, cell reporter | AID 540276; calls by dose curve; tested in HEK293 cells; note: potency is the fitted concentration of half-maximal effect
Vaccinia mCherry: vaccinia inhibition (mCherry reporter); Vaccinia virus mCherry reporter infection, fluorescence; Potency, µM (top dose mostly 36.5 µM), for the others: top-dose activity change, negative = inhibition, actives largely listed as inhibitors; 310,000 compounds, 0.63% hits; AID 720579; calls by dose curve; tested in A549 cells; note: potency is the fitted concentration of half-maximal effect; nearly all actives have a fitted effect of over 35% in size
HCMV inh: human cytomegalovirus inhibition; 410,000 compounds, 4.5% hits; activity change, negative = inhibition, % at 57.5 µM; AID 1259415; HFF cells, HCMV-luciferase reporter, 72 h; active compounds read low; in the data active = activity change below about -60%; inconclusive = no clear call, values can overlap the other calls; inactive = above about -39%
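Two-dose cell screen: HFF monolayers treated with compounds and infected with luciferase-expressing HCMV at 1 PFU/cell, 72 h at 37C, then lysed for luciferase measurement.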
FMDV antiviral: antivirals against foot and mouth disease virus | Potency, µM (doses to about 57.9 µM), inactives show at the highest dose activity change, negative = inhibition, hits mostly inhibitors | 410,000 compounds, 1.2% hits | FMDV antiviral cell-based qHTS; calls by dose curve; tested in HEK293T cells; note: read-out not given here; potency is the fitted concentration of half-maximal effect; nearly all actives have a fitted effect of over 45% in size
Vaccinia Venus: vaccinia inhibition (Venus reporter); Potency, µM (highest dose often 36.5 µM), for inactives: top-dose activity change, negative = inhibition, most hits filed as inhibitors; 330,000 compounds, 0.46% hits; Vaccinia virus Venus reporter expression, fluorescence; AID 720580; calls by dose curve; tested in A549 cells; note: potency is the fitted concentration of half-maximal effect; nearly all actives have a fitted effect of over 30% in size
The depositor's hits bear a star; i = inactive; ? = inconclusive; nt = not tested or not shown; + = active, no number; [ ] = another dose, or the depositor's remark. % is set by controls: 0 for no effect and ±100 for the full control effect.

SMILES | LASV entry inh | MARV entry inh | Vaccinia mCherry | HCMV inh | FMDV antiviral | Vaccinia Venus
COc1ccccc1N1CCN(C(=O)C(C)NC(=O)c2cccc([N+](=O)[O-])c2)CC1 (stereo not drawn) | -4% | 3%[46.1 µM] | ? | 25 | -28% | -26%
O=C(NCCc1ccccc1)c1nn(-c2ccccc2F)nc1CO | -20%[46.1 µM] | 29%[46.1 µM] | -11% | -26 | 0% | -14%
Cc1ccc(C2CC(c3ccccc3)=NN2c2ccc(S(N)(=O)=O)cc2)cc1 (stereo not drawn) | nt | nt | -3% | -5 | -11% | -11%
Cc1nn(-c2ccccc2)c(Cl)c1C(=O)OCC(=O)NCCc1ccccc1 | ? | 11µM* | -4% | 13 | -7% | -7%
Cc1nn(-c2ccccc2)c(C)c1CC(=O)NCC1Cc2cc(-c3cncnc3)ccc2O1 (stereo not drawn) | nt | nt | -11% | nt | -11% | 2%
CCN1C(=NCCc2cccnc2)NC(CCc2ccccc2)C(C(=O)OC)=C1C (stereo not drawn) | nt | 38%[14.2 µM] | nt | nt | nt | nt
Cc1ccc(C)c(CN2CCc3nnc(CNC(=O)c4cc(C)oc4C)n3CC2)c1 | nt | nt | -20% | nt | -21% | -13%
CCCCn1nnnc1C(c1cc2ccccc2o1)N1CCN(c2ccccc2F)CC1 (stereo not drawn) | nt | nt | -14% | 9 | 24% | -11%
Cc1c(CCNC(=O)C(C)(C)C)sc2nc(-c3ccc(F)cc3)nn12 | -25%[46.1 µM] | nt | -26% | -91* | ? | -30%
COc1cc(Nc2c3ccccc3nc3ccccc23)cc(OC)c1OC | ? | 2.8µM* | ? | -32 | -24% | ?
COc1ccc(CCN2C(=O)CCC2(C)C(=O)NCc2cccnc2)cc1OC (stereo not drawn) | 2% | -7% | 0% | 5 | -5% | -10%
Nc1c(C(=O)CSc2nc3ccccc3o2)c(=O)[nH]c(=O)n1C1CC1 | nt | nt | nt | + | 1% | nt
CCCCc1ccc(NC(=S)NCc2cccs2)cc1 | -10% | -26% | nt | -80* | 45% | nt
O=C(NCCCSc1ccccc1)c1cc(Br)ccc1O | nt | nt | nt | -79* | -19% | nt
COc1ccc(-c2nc(-c3ccc(NC(=O)c4ccncc4)cc3)no2)cc1OC | -19% | ? | 4% | nt | 8.9µM* | -13%
CC1CCCN(CCS(=O)(=O)c2ccccc2)C1 (stereo not drawn) | 9%[46.1 µM] | ? | 10µM* | 6 | 25% | ?
O=C(Nc1ccccc1F)c1ccc(C(=O)c2ccccc2)cc1 | -5% | ? | -16% | -72* | 48% | -17%
COc1cc2c(cc1NC(=O)CSc1nc3ccccc3[nH]1)oc1ccccc12 | ? | 21µM* | ? | ? | -3% | -21%
CC(C)Oc1ccc(-c2nc(NCC3CCCO3)c3ccccc3n2)cc1 (stereo not drawn) | ? | ? | -20% | -78* | ? | -5%
CC(CCN1CCCc2nc(C)c(C)cc21)=NO[C@@H](C)CN1CCCCc2nc(C)c(C)cc21 | nt | -28%[14.2 µM] | nt | nt | nt | nt
O=C1c2ccccc2C(=O)N1CCCCSc1nc2ccccc2c(=O)n1CCCN1CCOCC1 | ? | ? | -3% | -104* | -19% | 12%
COC(=O)/C=C1\N/C(=N\c2nc(C)cc(C)n2)N(c2ccc(Cl)cc2)C1=O | -3% | 6%[14.2 µM] | ? | -27 | -48% | -14%
CC1CCN(C(=O)c2ccc(S(=O)(=O)Cc3cccc(F)c3)c([N+](=O)[O-])c2)CC1 | -5% | ? | -10% | -84* | ? | -8%
COc1cc([C@H]2NC(=O)C[C@H]2C(=O)OCc2ccccc2)ccc1OC(C)C | nt | nt | nt | -15 | nt | nt
Cc1cc2c(c(-c3nc4ccccc4s3)c1)OC(CNC(=O)CCc1cccnc1)C2 (stereo not drawn) | nt | nt | -8% | nt | 12% | 14%
SMILES | LASV entry inh | MARV entry inh | Vaccinia mCherry | HCMV inh | FMDV antiviral | Vaccinia Venus
CC(C)(C)c1ccc(/C=N/NC(=O)c2ccccn2)cc1 | ? | 3.2µM* | i | 109 | -74% | -12%
CC(=O)NC(Cc1c(F)c(F)c(F)c(F)c1F)C(=O)NCC(N)C(=O)c1ccccc1 (stereo not drawn) | nt | nt | -2% | nt | nt | -14%
Cc1ccc(N=C2NC(=O)CS2)c(C)c1 | 5% | -3% | nt | -10 | 0% | -17%
CN(C(=O)c1ccco1)c1nc(CC(=O)Nc2ccccc2)cs1 | 25% | 18µM* | nt | -16 | 4% | -12%
Cc1c(N=C2N=C(NC(=O)c3ccc(F)cc3)c3ccccc32)c(=O)n(-c2ccccc2)n1C | 10% | ? | i | 68 | 28µM* | -8%
CC(=O)c1cccc(NC(=O)c2ccc3c(=O)n4c(nc3c2)CCCCC4)c1 | 7% | -11% | -2% | ? | 2% | -3%
CC(C)(C)c1csc(NNC(=O)c2ccc(Cl)cc2)n1 | ? | ? | 7.1µM* | -4 | 1% | ?
O=C(NCCc1ccccn1)C1CC12CCN(C(=O)c1ccccc1Cl)CC2 (stereo not drawn) | nt | nt | -1% | nt | -12% | -20%
Cc1cccc2cc(CN(CC3CCCO3)C(=O)c3cccc(F)c3)c(N(C)C)nc12 (stereo not drawn) | nt | nt | -14% | nt | -5% | 3%
COc1ccc2c(c1OC)CN1CCc3cc4c(cc3[C@H]1C2)OCO4 | nt | nt | ? | nt | ? | -4%
CCOc1ccc(C(=O)Nc2ccc3nc(Nc4cccc(C(F)(F)F)c4)cc(C)c3c2)cc1OCC | 0%[46.1 µM] | nt | 3% | -62* | 0% | -6%
COC(=O)C1=C(C)N(Cc2cccc(C(F)(F)F)c2)C(=NCC2CC2)NC1c1cccc(C(F)(F)F)c1 (stereo not drawn) | nt | nt | nt | -85* | nt | nt
COC(=O)C1CCN(C(=O)CC(NC(=O)C(F)(F)F)c2cccs2)CC1 (stereo not drawn) | nt | nt | nt | 12 | -6% | nt
N#Cc1c(Cl)nsc1NN | -7% | 17%[46.1 µM] | -24% | -104* | 10% | -6%
CCOC(=O)N1CCN(C(=O)c2ccc(Oc3ccc([N+](=O)[O-])cc3)cc2)CC1 | -20% | -11%[46.1 µM] | -11% | -83* | ? | -15%
O=C(Nc1ccc(F)cc1)C1C(c2ccccc2)C1(Cl)Cl (stereo not drawn) | -6% | -21% | -21% | -68* | ? | -23%
O=C(NCC1Cc2cc(-c3cnc4ccccc4c3)cc(F)c2O1)c1cnsn1 (stereo not drawn) | nt | nt | ? | nt | 0% | ?
O=C(NC1CCCCC1)c1cc2c(cc1Cl)N1CCCCCC1=NS2(=O)=O | -14% | 15%[46.1 µM] | -8% | -97* | 8% | -3%
Brc1ccc2c(c1)-c1ccccc1C1=NCCN12 | nt | nt | ? | -69* | ? | ?
CCOc1ccc(CN2CCN(c3ncnc4scc(-c5ccccc5)c34)CC2)cc1 | -18% | 0% | i | 38 | ? | -11%
CCOC(=O)C(NCc1ccccc1)(NC(=O)c1ccccc1)C(F)(F)F (stereo not drawn) | -27% | 13%[46.1 µM] | i | -6 | -9% | -17%
